The list is not random: actives were taken first. Their share in the collection is about 5.7%.
MPTP inh: inhibitors of mitochondrial permeability transition pore. isolated mouse mitochondria, Ca2+ swelling absorbance, 30 min. inhibition, % at 10 µM. 360,000 compounds, 1.4% hits. AID 602449;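 active = inhibition of 50% or more, scaled per plate between neutral and stimulator controls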;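 note: 0% = DMSO wells given calcium and 100% = 1 mM EGTA wells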
Myeloid diff MLP: compounds promoting myeloid differentiation; ER-HoxA9 myeloid progenitors, lysozyme-GFP differentiation, flow cytometry; calls only at 10 µM; 360,000 compounds, 1% hits; AID 624256;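 active = normalized GFP-positive differentiation at or above the plate's own cutoff, the solvent-only control mean plus 3 SD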;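 note: cells exposed to compound for four days before flow analysis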
NR3A LBD binder: modulates the human NR3A ligand-binding domain; NR3A LBD differential scanning fluorimetry, Tm shift; 0% = protein alone, 100% = glycine-bound protein; 340,000 compounds, 2.5% hits; Tm shift relative to glycine control, % at 25 µM;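 active = melting temperature shift of at least 10% of the positive control shift, at one fixed dose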
rCAG binder: r(CAG) repeat RNA binding; AID 651821; 370,000 compounds, 1.3% hits; inhibition, % at 3 µM; TO-PRO-1 dye displacement fluorescence;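 active = inhibition above the plate cutoff, the mean of all test compounds on that plate plus 3 SD, cut at about 35% in these data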;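 note: 0% = DMSO alone and 100% = 100 µM mitoxantrone as full dye displacement; higher means more dye released from RNA so lower well fluorescence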
FAS TE block: blocks the thioesterase domain of human fatty acid synthase. P49327. recombinant FAS-TE, OMFH fluorogenic substrate, fluorescence endpoint. inhibition, % at 15 µM. 360,000 compounds, 0.67% hits;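 active = compounds whose normalised, plate-corrected inhibition of enzyme fluorescence in the single-dose primary screen is 50% or more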;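 note: 0% = DMSO with enzyme and 100% = substrate without enzyme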
FAS-TE conf: FAS thioesterase (human) inhibition, confirmation | recombinant FAS-TE, OMFH fluorogenic substrate, fluorescence | 2,300 compounds, 45% hits | inhibition, % at 15 µM | AID 624325 | shares compounds with FAS TE block;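 active = compounds inhibiting the enzyme by at least 50% at 15 µM in any one of the replicates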;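 note: 0% = enzyme with DMSO only and 100% = wells lacking enzyme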
An asterisk follows results filed as active; i = inactive; ? = inconclusive; / = not tested or not shown; + = active, no number.

SMILES	MPTP inh	Myeloid diff MLP	NR3A LBD binder	rCAG binder	FAS TE block	FAS-TE conf
CC(C)OC(=O)/C(C#N)=C/c1cn(Cc2ccccc2)c2ccccc12	3.4	i	0.4	6.8	24.0	/
CC(C)(C)c1csc(N(CCC#N)CCC#N)n1	0.1	i	14.2*	-3.3	-1.9	/
Cc1[nH]n(-c2ccc(Br)cc2)c(=O)c1/C=N/NC(=O)c1ccccc1	5.6	/	-4.6	4.4	18.4	/
COc1cc2ncc(S(=O)(=O)c3ccccc3)c(N3CCC4(CC3)OCCO4)c2cc1OC	4.2	i	-3.6	-1.4	81.7*	82.3*
O=[N+]([O-])c1ccc(N2CCN(S(=O)(=O)c3ccc(Cl)c(Cl)c3)CC2)cc1NCCN1CCOCC1	0.4	i	0.3	2.8	71.2*	9.6
O=C(O)CC(Cn1[nH]nnc1=S)c1ccccc1 (stereo not drawn)	-1.7	+	-0.1	-2.1	-3.7	/
COc1ccccc1NC(=O)C/C(C)=N/NC(=O)C12CC3CC(CC(C3)C1)C2	-0.5	i	0.0	1.4	-2.5	/
CN1CCN(CCCN2c3ccccc3Sc3ccc(S(=O)(=O)N(C)C)cc32)CC1	1.1	i	-1.3	-0.4	10.4	/
CCOc1ccc(CCNC(=O)COC(=O)c2cc([N+](=O)[O-])ccc2N2CCOCC2)cc1OCC	-0.7	i	-0.6	-5.0	52.7*	56.6*
O=c1c2c3c(sc2nc(NCCO)n1CCc1ccccc1)CCCCC3	14.8	i	2.3	5.3	50.1*	15.9
CC(Oc1ccccc1)C(=O)N1CCC2(CC1)Oc1ccc(F)cc1C(=O)C21CC(c2ccccc2)=NO1 (stereo not drawn)	-2.4	i	2.8	9.2	61.5*	7.4
O=c1cc(O)c2sc3nc(-c4cccnc4)cc(C(F)(F)F)c3c2[nH]1	5.0	i	-26.5	18.6	-11.0	/
CCOc1ccccc1NC(=O)NC1CC2CCCC(C1)N2Cc1nnnn1CCc1ccccc1 (stereo not drawn)	4.4	i	3.8	0.7	17.0	/
CCc1c(C2CC2)ncn1Cc1cccc(-c2ccccc2)c1	1.1	i	/	5.0	/	/
O=C1CN(C(=O)c2cc([N+](=O)[O-])ccc2Cl)C(c2ccc(F)cc2)c2cc(F)ccc2N1 (stereo not drawn)	-0.1	i	1.0	-1.3	75.4*	41.4
Cc1cc(C)cc(-n2c3ccc(NC(=O)Cc4cccc5ccccc45)cc3c(=O)n2C)c1	-2.5	?	/	9.8	5.1	/
COc1cccc(-n2c(SCC(=O)Nc3sc4c(c3C(N)=O)CCC4)nc3ccccc3c2=O)c1	1.8	i	-4.0	12.5	77.1*	6.9
Cc1cccc(-n2nc(C(=O)c3ccco3)cc(-c3nc4ccccc4[nH]3)c2=N)c1	48.5	i	-6.6	11.8	25.6	/
COC(=O)[C@@H](c1ccccc1)N(C)S(=O)(=O)c1cccc(S(=O)(=O)N(C)[C@@H](C(=O)OC)c2ccccc2)c1	2.3	?	0.9	0.4	52.8*	31.9
CC(=O)O[C@H]1C(=O)[C@@]2(C)C([C@H](OC(=O)c3ccccc3)[C@]3(O)C[C@H](OC(=O)[C@H](O)[C@@H](NC(=O)c4ccccc4)c4ccccc4)C(C)=C1C3(C)C)[C@]1(OC(C)=O)CO[C@@H]1C[C@H]2O (stereo partly drawn)	-1.4	i	-1.9	9.1	52.5*	19.2
O=C(COC(=O)c1cc([N+](=O)[O-])ccc1N1CCOCC1)Nc1c(Cl)cccc1Cl	-0.9	i	1.8	-0.6	67.2*	74.5*
O=C(CCNC(=O)N1CC(=O)Nc2ccccc21)NCc1ccccc1	0.3	i	/	1.5	-12.0	/
O=c1cc2c(nn1Cc1cccc([N+](=O)[O-])c1)-c1ccccc1CC2	0.2	i	-0.6	1.9	70.8*	24.0
COC(=O)[C@]12C[C@H](CC(=O)N3CCCCC3)C(=O)N(Cc3ccccc3)C1=C[C@H](C(C)(C)C)O[C@@H]2C	/	/	/	0.0	/	/
C[C@H](O)[C@@H]1C(=O)N2CCc3c([nH]c4c(-c5ccc6c(c5)OCO6)cccc34)[C@@H]2C[C@@H]1N(C)C(=O)c1ccccc1F	/	/	/	13.3	/	/
SMILES	MPTP inh	Myeloid diff MLP	NR3A LBD binder	rCAG binder	FAS TE block	FAS-TE conf
N#Cc1c(-c2ccccc2)nc(SCC(=O)Nc2ccccc2)[nH]c1=O	3.1	i	-4.0	29.1	-0.8	/
O=C(CCN1CCN(Cc2ccccc2)CC1)NNC(=O)Nc1cccc(C(F)(F)F)c1	1.6	i	2.2	-9.1	-4.4	/
Cc1sc(NC(=O)CCCC(=O)O)c(C(N)=O)c1-c1ccccc1	-2.2	i	2.0	-1.4	-9.2	/
Cc1cc([N+](=O)[O-])ccc1NC(=O)CN1C2CCC1CC(NC(=O)NC13CC4CC(CC(C4)C1)C3)C2 (stereo not drawn)	1.9	+	1.1	6.3	50.8*	10.7
CC(C)OC(=O)/C(C#N)=C/c1cn(C)c2ccccc12	0.0	i	-1.0	-2.4	52.2*	49.4*
CCc1ccc(C(=O)NNc2cc(Cl)ccc2Cl)cc1	14.8	i	-3.1	-2.6	50.5*	13.6
Cc1ccc2c(c1)C(c1ccccc1)N(C(=O)c1cccc([N+](=O)[O-])c1)CC(=O)N2 (stereo not drawn)	0.2	i	2.2	-1.6	78.2*	87.1*
O=C(Nc1cc(S(=O)(=O)N2CCOCC2)ccc1N1CCCC1)c1ccc2c(c1)S(=O)(=O)c1ccccc1C2=O	-4.5	i	-0.3	21.1	78.9*	20.1
Oc1ccc(N=Nc2ccccc2)cc1	1.0	i	4.9	-0.4	-2.1	/
CCCn1cnc2c(SCc3ccccc3Cl)nc(N)nc21	0.6	i	1.6	-0.9	6.7	/
CCN1C(=O)[C@H]2[C@@H](c3ccc(-c4ccccc4)c(OC)c3)N[C@@](Cc3ccccc3)(C(=O)OC)[C@H]2C1=O	2.0	i	-3.9	3.9	68.6*	35.8
CC(C)CN1C(=O)[C@@]2(CC(=O)N(C)C2c2ccccc2)c2cc(-n3cc(C(C)(C)O)nn3)ccc21 (stereo partly drawn)	/	/	/	-2.4	/	/
Cc1ccc(F)c(S(=O)(=O)NC(=O)C2(C)CCN2C(=O)c2ccc(C3CCCCC3)cc2)c1 (stereo not drawn)	-0.7	?	/	30.7	-6.3	/
Cc1ccc2c(c1)C(CS(=O)(=O)NCC(C)C)NC2 (stereo not drawn)	/	/	/	6.0	/	/
CCn1c(SCC(=O)Nc2oc(-c3ccccc3)c(-c3ccccc3)c2C#N)nnc1-c1cc(OC)cc(OC)c1	1.3	i	-2.8	/	53.9*	2.7
CC(NC(=O)C(NC(=O)OCc1ccccc1)C(C)O)C(=O)OCc1ccccc1 (stereo not drawn)	/	/	/	1.6	/	/
CC(=O)C1=C(c2ccccc2)NC(=O)NC1c1ccc(O)c(Cl)c1 (stereo not drawn)	0.3	i	3.0	0.0	-3.2	/
Cc1cc(=O)c2c(=O)[nH][nH]c2[nH]1	-1.3	i	/	1.1	-4.6	/
O=C(C1=NN(c2ccccc2)C2C(=O)N(c3ccccc3Cl)C(=O)C12)c1ccccc1 (stereo not drawn)	0.3	i	-8.5	7.2	52.5*	-17.4

Screening data as filed in PubChem BioAssay.
